In ChEMBL document CHEMBL4513146, “CO-ADD screening of Karazin Kharkiv National University (Ukraine) compounds” one finds Inhibition data, which are given here for 28 compounds.

Measured potencies and affinities stand elsewhere.

For one assay, the system named is Klebsiella pneumoniae. The note with it: Concentration 32 ug.mL-1;; ASSAY_TEST Inhibition of Bacterial Growth; detection method Absorption (OD600); MEDIA CAMHB; plate type 384well; NBS; CORNING #3640; time 18 hr.
Another assay concerns Candida albicans. As to conditions: Concentration 32 ug.mL-1; ASSAY_TEST Inhibition of Fungal Growth; detection method Absorption (OD530).
The next assay concerns Cryptococcus neoformans. The note with it: Concentration 32 ug.mL-1; ASSAY_TEST Inhibition of Fungal Growth; detection method Resazurin; Absorption (OD600-OD570); plate type 384well; NBS; CORNING #3640. A general note: The colour change of resazurin is a common sign of viable cells or microbes.

The Inhibition is the drop in the measured response relative to a control, in per cent. For the compound `O=S(=O)(c1ccc2nncn2c1)N(Cc1cccc(F)c1)c1ccc2c(c1)OCCO2`, the Inhibition is listed as 10.4% in the assay with Klebsiella pneumoniae, 1.26% in the assay with Candida albicans and -5.06% with Cryptococcus neoformans.
The matching figures for `COc1ccccc1NC(=O)Cn1nc2c(SC3CCCCC3)nccn2c1=O`: -0.89%, 12.37% and -26.18%.
The corresponding values for `Cc1ccc(Oc2nc3ccccc3n3c(=O)n(CC(=O)Nc4ccccc4C(F)(F)F)nc23)cc1` are 13.52%, 1.1% and -22.18%.
The matching figures for `CC(=O)c1ccc(NC(=O)Cn2nc3ccc(-c4ccc(C)cc4)nn3c2=O)cc1`: 11.92%, 4.12% and -11.07%.
On to `O=C(Cn1nc2ccc(-c3ccc(Cl)cc3)nn2c1=O)NC1CCCC1`, for which the Inhibition is recorded as 16.69% in the assay on Klebsiella pneumoniae, 1.09% with Candida albicans and -13.05% in the assay on Cryptococcus neoformans.
The matching figures for `O=C(Cn1nc2ccc(-c3ccc(Cl)cc3)nn2c1=O)N1CCN(c2ccc(F)cc2)CC1`: -0.53%, 2.31% and -8.76%.
The matching figures for `COc1ccc(NC(=O)Cn2nc3cc(C)nc(Nc4cc(C)cc(C)c4)n3c2=O)cc1`: 10.21%, 1.22% and -8.99%.
The corresponding values for `Cc1nnc2c(S(=O)(=O)N(Cc3ccccc3Cl)c3ccc(F)c(F)c3)cccn12` are 13.53%, 0.59% and -7.47%.
For `Cc1cc2nn(CC(=O)Nc3ccc(Cl)cc3)c(=O)n2c(Nc2ccc(F)c(C)c2)n1`, the values for the Inhibition in the assay on Klebsiella pneumoniae, with Candida albicans and in the assay with Cryptococcus neoformans were 19.07%, 3.54% and -11.52%, respectively.
The matching figures for `O=C(Cn1nc2ccc(-c3ccc(Cl)cc3)nn2c1=O)N1CCN(c2ccccc2F)CC1`: 1.3%, 2.81% and -11.05%.
On to `O=c1n(Cc2ccc3c(c2)OCO3)nc2ccc(-c3ccccc3)nn12`, for which the Inhibition is given as 13.28% in the assay on Klebsiella pneumoniae, 2.43% with Candida albicans and -7.16% in the assay with Cryptococcus neoformans.
The matching figures for `CC(C)c1nnc2c(=O)n(CC(=O)Nc3cc(Cl)ccc3Cl)c3ccccc3n12`: 7.9%, 3.43% and -8.45%.
The matching figures for `Cc1ccc(-c2cc3c4nn(CC(=O)Nc5ccc(F)cc5Cl)c(=O)n4ccn3n2)cc1`: 2.7%, 1.88% and -28.25%.
The matching figures for `Cc1nnc2c(S(=O)(=O)N(Cc3ccccc3F)c3cc(F)cc(F)c3)cccn12`: 1.21%, 0.25% and -4.37%.
For the compound `COc1ccc(N(Cc2cccc(C)c2)S(=O)(=O)c2ccc3nnc(C)n3c2)cc1`, the Inhibition is recorded as 7.11% with Klebsiella pneumoniae, 0.04% in the assay with Candida albicans and -1.35% in the assay on Cryptococcus neoformans.
As to `CCc1ccc(N(Cc2ccccc2)S(=O)(=O)c2cccn3cnnc23)cc1`, the Inhibition is on record as 1.9% in the assay with Klebsiella pneumoniae, 2.34% with Candida albicans and -3.81% with Cryptococcus neoformans.
The matching figures for `CCC(C)NC(=O)Cn1nc2n(Cc3cccs3)c(=O)c3sccc3n2c1=O` (centres undefined): 6.55%, 0.06% and -19.39%.
Consider `CCCc1nnc2c(=O)n(CC(=O)Nc3ccc(Cl)c(Cl)c3)c3ccccc3n12`, for which the Inhibition is given as 5.7% with Klebsiella pneumoniae, 0.11% in the assay on Candida albicans and -14.21% with Cryptococcus neoformans.
The matching figures for `O=S(=O)(c1ccc2nncn2c1)N(Cc1cc(F)cc(F)c1)c1ccccc1`: -3.49%, -0.85% and -9.11%.
`O=C(Cn1nc2c(SC3CCCCC3)nccn2c1=O)Nc1ccccc1Br`: the values for the Inhibition in the assay with Klebsiella pneumoniae, with Candida albicans and in the assay with Cryptococcus neoformans were 3.34%, 3.41% and -1.71%, respectively.
The corresponding values for `Cc1cc2nn(CC(=O)Nc3ccc(F)cc3F)c(=O)n2c(Nc2ccc(C)c(F)c2)n1` are 8.43%, 24.78% and -2.94%.
The matching figures for `CCc1cccc(C)c1NC(=O)CSc1nnc2ccc(C(=O)Nc3cccc(F)c3)cn12`: 5.93%, 1.09% and -4.75%.
The matching figures for `COc1ccc(Cl)cc1NC(=O)CSc1nnc2c(=O)n(-c3ccc(C)c(C)c3)ccn12`: 15.8%, 0.63% and -9.59%.
Consider `Cc1ccc(CNC(=O)Cn2nc3ccc(SC4CCCCC4)nn3c2=O)cc1`, for which the Inhibition in the assay with Klebsiella pneumoniae is reported as 11.36%; in the assay on Candida albicans, 13.29%; in the assay on Cryptococcus neoformans it was -15.57%.
The corresponding values for `Cc1ccc(-c2ccc3nn(CC(=O)NCc4ccc(Cl)cc4)c(=O)n3n2)cc1C` are 6.14%, 6.17% and -11%.
The corresponding values for `Cc1ccc(Oc2nccn3c(=O)n(CC(=O)Nc4ccc(Br)cc4F)nc23)cc1` are 2.41%, 2.18% and -6.11%.
Regarding `COC(=O)c1sccc1NC(=O)CSc1nc2ccccc2n2c(C)nnc12`, the values for the Inhibition in the assay on Klebsiella pneumoniae, with Candida albicans and in the assay on Cryptococcus neoformans were 6.24%, 5.11% and -2.05%, respectively.
The corresponding values for `Cc1ccc(-c2cc3c4nn(CC(=O)Nc5ccc(Br)cc5)c(=O)n4ccn3n2)cc1C` are -3.52%, 9.45% and -8.46%.
